# In ChEMBL document CHEMBL1157539, “Thousands of chemical starting points for antimalarial lead identification” (Nature, 2010):
# Tested on: HepG2
# Experiment: GSK_TCMDC: Percent inhibition of human HepG2 cell line. Test compounds present at 10uM.
# Type: functional
row,Structure (SMILES),Inhibition
1,Cc1nn(C)c(C)c1CN(Cc1nc(-c2cccc(Oc3ccccc3)c2)oc1C)C1CC1,7%
2,CN1CCN(CCCN(Cc2cccc(-c3ccc(CNCCc4ccccc4)cc3)c2)C(=O)Nc2ccccc2)CC1.O=C(O)C(F)(F)F,61%
3,CN1CCN(c2ccc(-c3cc(-c4cc(F)c(F)c(F)c4)cnc3N)cc2)CC1,58%
4,O=C(NCC(CCN1CCC(c2c[nH]c3ccccc23)CC1)c1ccccc1)Nc1ccc(Cl)c(Cl)c1 (configuration not stated),46%
5,CC(C)(C)c1ccc(CNC(=O)c2cc(CNC3CCNC3)ccc2O)cc1 (configuration not stated),0%
6,CN(C)c1ccc(CN2CCC(NC(=O)c3ccc(-c4ccccc4F)s3)CC2)cc1.O=C(O)C(F)(F)F,41%
7,CC(C)N1CCC(N(Cc2ccc(-c3ccc(C(F)(F)F)cc3)cc2)C(=O)Cn2c(SCc3cccc(F)c3F)nc(=O)c3ccccc32)CC1.O=C(O)C(O)C(O)C(=O)O,74%
8,COc1ccc(CN(C)CCCc2ccc(NC(=O)c3cccc4c(=O)c5cccc(F)c5[nH]c34)cc2)cc1OC,100%
9,Cn1nc(-c2cccc(CN[C@@H]3CCc4ccc(O)cc43)c2)c2cnc(NC3CCCC3)nc21,6%
10,O=C(NCCc1ccccc1)N(Cc1cccc(-c2ccc(CNCc3ccc4c(c3)OCO4)cc2)c1)C1CCN(Cc2ccccc2)CC1.O=C(O)C(F)(F)F,11%
11,Cc1noc(C)c1-c1cccc(CNCc2ccc(-c3ccc(-c4nc5cc(C(F)(F)F)ccc5[nH]4)s3)cc2)c1.O=C(O)C(F)(F)F,54%
12,Cc1ccc(O)cc1Nc1ccnc2cc(-c3csc(CNCCN4CCOCC4)n3)ccc12,6%
